Screens: PubChem, The Scripps Research Institute Molecular Screening Center
PLC-beta3 inh – inhibitors of human phospholipase C beta3 | Purified PLC-beta3, fluorogenic substrate, fluorescence | Q01970 | 370,000 tested, 0.18% active | inhibition, % at 12.2 µM;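 further: 0% = median of compound wells on plate and 100% = full blocker control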
PLC-gamma1 inh – blocks human PLC-gamma1 enzyme activity; P19174; purified PLC-gamma1, fluorogenic substrate, fluorescence; inhibition, % at 12.2 µM; 370,000 tested, 0.84% active; AID 720700; in the data active means inhibition above about 9.5%
LEDGF integ inh – blocks HIV-1 LEDGF/p75-dependent DNA integration; inhibition, % at 3.7 µM; TR-FRET IN-LEDGF/p75 DNA integration, Eu/Cy5; 370,000 tested, 0.64% active;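 active means inhibition above the screen-wide mean plus 3 SD, cut at about 13% in these data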;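 further: signal is the Cy5 over europium emission ratio at 671 and 618 nm; 0% = plate median of compound wells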
MBD2 inh – blocks human MBD2 binding to methylated DNA. AID 686964. Q9UBB5. TR-FRET, MBD2 binding to methylated oligonucleotide. inhibition, % at 4.4 µM. 370,000 tested, 0.31% active; in the data active means inhibition above about 13%
UHRF1 MBD2 ctr – blocks human UHRF1 binding to methylated DNA | 370,000 tested, 0.75% active | inhibition, % at 4.4 µM | UHRF1 binding to methylated oligo, TR-FRET | AID 687016 | Q96T88; in the data active means inhibition above about 21%;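 further: UHRF1 SRA domain binding a hemimethylated CpG hairpin DNA probe; 0% = median of test compound wells and 100% = reference inhibitor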
Target sequence (Q96T88 whole entry, looked up, the tested form may be a part): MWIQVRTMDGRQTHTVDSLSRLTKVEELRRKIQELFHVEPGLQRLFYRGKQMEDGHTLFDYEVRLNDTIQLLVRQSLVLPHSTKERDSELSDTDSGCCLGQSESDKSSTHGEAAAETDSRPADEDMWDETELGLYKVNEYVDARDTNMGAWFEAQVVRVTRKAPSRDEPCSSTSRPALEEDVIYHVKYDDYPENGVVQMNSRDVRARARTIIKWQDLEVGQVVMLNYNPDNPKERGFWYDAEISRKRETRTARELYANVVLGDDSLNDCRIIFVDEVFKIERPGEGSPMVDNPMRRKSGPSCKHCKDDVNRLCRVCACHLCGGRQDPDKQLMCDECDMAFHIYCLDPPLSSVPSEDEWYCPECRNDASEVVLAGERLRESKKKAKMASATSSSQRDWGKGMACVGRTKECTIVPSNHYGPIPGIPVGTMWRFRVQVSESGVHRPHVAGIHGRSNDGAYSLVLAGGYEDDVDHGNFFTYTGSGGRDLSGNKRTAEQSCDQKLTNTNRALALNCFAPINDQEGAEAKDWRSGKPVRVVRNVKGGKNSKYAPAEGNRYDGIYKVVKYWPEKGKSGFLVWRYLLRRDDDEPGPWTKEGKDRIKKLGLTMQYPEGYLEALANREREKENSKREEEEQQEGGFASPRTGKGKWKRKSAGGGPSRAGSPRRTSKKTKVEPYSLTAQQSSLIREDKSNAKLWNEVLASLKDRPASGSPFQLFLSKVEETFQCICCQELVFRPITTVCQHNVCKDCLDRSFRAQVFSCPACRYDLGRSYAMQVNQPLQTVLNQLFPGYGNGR
PLCgamma1 ctr – inhibits human PLC-gamma1 in PLC-beta3 counter-screen; shares compounds with PLC-gamma1 inh; inhibition, % at 12.3 µM; purified PLC-gamma1, fluorogenic substrate, fluorescence; 3,300 tested, 3.1% active; in the data active means inhibition above about 9.5%
PLCbeta3 conf – human PLC-beta3 inhibition, confirmation; 3,300 tested, 1% active; shares compounds with PLC-gamma1 inh; inhibition, % at 12.3 µM; purified PLC-beta3, fluorogenic substrate fluorescence
The depositor's hits bear a star; . = no result given. In the library only some 2.3% were active in any assay of this set; here they are far more common. Unless noted, no stated cut-off is given here; in the data, active means inhibition above about 11%; inactive means the rest.

SMILES | PLC-beta3 inh | PLC-gamma1 inh | LEDGF integ inh | MBD2 inh | UHRF1 MBD2 ctr | PLCgamma1 ctr | PLCbeta3 conf
CCCC[C@H](C(=O)N(C)c1ccccc1)[C@@H](O)c1ccc(Cl)cc1 | 2 | 1 | -4 | 1 | 1 | . | .
CCOC(=O)c1ncn2c1C(=O)OC2(C)C | 6 | 15* | 6 | -1 | 0 | -1 | 2
Cn1c(SCC(=O)NCc2ccco2)nnc1-c1ccc(S(=O)(=O)N2CCOCC2)cc1 | 0 | 0 | 1 | -8 | -1 | . | .
NC(=O)CC(NC(=O)Cc1cccc2ccccc12)c1ccc(NC2CCC2)c([N+](=O)[O-])c1 (configuration not stated) | 5 | 10* | -3 | -7 | -2 | -6 | 0
Cc1cccc(C)c1Nc1ncnc2ccccc12 | 0 | 9.7* | 7 | -7 | -4 | -3 | -1
CCSC1=NSC2=NC(=O)/C(=C\c3coc4ccccc4c3=O)C(=N)N12 | -186 | -161 | 0 | 0 | -6 | . | .
CN(C)S(=O)(=O)c1cccc(C(=O)NCC(C)(C)CNC(=O)c2cccc(S(=O)(=O)N(C)C)c2)c1 | -2 | 9.9* | 8 | -7 | 2 | 8 | 2
NC(=O)CC(NC(=O)Cc1cccc2ccccc12)c1ccc(N2CCCCCC2)c([N+](=O)[O-])c1 (configuration not stated) | 13* | 14* | -11 | 0 | 2 | 10* | -3
CCCn1c(SCC(=O)Nc2nc3c(s2)CCCC3)nc2c1c(=O)n(C)c(=O)n2C | 7 | 10* | 5 | -4 | 3 | 1 | 1
CC(=O)Nc1ccc(SCCN2CC[C@@H](C(C)(C)C)CCC2=O)cc1 | 0 | 1 | 1 | -2 | -1 | . | .
O=C(O)CCC(=O)Nc1ccc(Br)cn1 | 3 | 10* | 4 | 0 | 2 | -4 | -12
CCOc1ccc(NS(=O)(=O)c2ccc(OCC(=O)NCc3ccncc3)cc2)cc1 | -6 | 1 | 1 | -6 | 3 | . | .
CCCCCCCCCCOC(=O)Cn1c(COc2ccc(Cl)cc2)[n+](C)c2ccccc21 | -3 | 13* | -6 | -2 | 1 | 7 | 2
CCOC(=O)c1csc(NC(=O)C2CCCN(S(=O)(=O)c3ccc([N+](=O)[O-])cc3)C2)n1 (configuration not stated) | 2 | -1 | 4 | -1 | 0 | . | .
CCCc1cc(=O)oc2c(C)c(OC3CCCCC3=O)ccc12 (configuration not stated) | -14 | -4 | -1 | 6 | 2 | . | .
Cc1cccc(OC(C)C(=O)N(Cc2cccs2)C2CCS(=O)(=O)C2)c1C (configuration not stated) | 3 | 13* | 5 | -7 | 4 | -4 | 2
CCOC(=O)c1cnn(-c2ccccc2)c1N | 1 | 2 | 0 | 0 | -1 | . | .
CCc1ccccc1-c1cc(C(=O)OC)c2n(c1=O)CCC2 | 2 | 1 | 0 | -2 | 0 | . | .
CCCC/C=C1/[C@@H](C(C)C)N(Cc2ccc3c(c2)OCO3)C2=N[C@H](c3ccccc3)CC(=O)N21 | 11* | 8 | 4 | -3 | 7 | 2 | 0
COc1ccc(N(CC(=O)Nc2cc(Cl)ccc2C)S(=O)(=O)c2c(C)n[nH]c2C)cc1 | -3 | 13* | 1 | -2 | 21 | 3 | 4
COc1ccc(S[C@]2(C(=O)N3CCN(C(C)=O)CC3)CC(=O)N(C(=O)CCc3ccccc3)[C@@H]2c2ccc(OC)cc2)cc1 | -1 | 11* | 6 | 7 | 7 | 1 | -1
CCOc1ccc(-n2nnnc2SCC(=O)N2CCOCC2)cc1 | -1 | 1 | -1 | -1 | 0 | . | .
O=C(COC(=O)COc1ccccc1[N+](=O)[O-])NCc1ccc2c(c1)OCO2 | 8 | 13* | 3 | 3 | 3 | -5 | 0
O=C(Cn1nc(-c2ccccc2)c2ccccc21)Oc1ccccc1 | 2 | 13* | 3 | -3 | 0 | -4 | -3
O=C(NC(Cc1ccccc1)C(=O)O)/C(=C\c1ccco1)NC(=O)c1ccccc1 (configuration not stated) | -15 | -12 | 7 | -3 | 0 | . | .
SMILES | PLC-beta3 inh | PLC-gamma1 inh | LEDGF integ inh | MBD2 inh | UHRF1 MBD2 ctr | PLCgamma1 ctr | PLCbeta3 conf
Cc1ccnc(NC(=O)c2ccc(Cl)c(NC(=O)C(C)Oc3ccccc3)c2)c1 (configuration not stated) | 5 | 9.9* | 1 | -2 | 4 | -5 | -4
O=C(NC1CCCCN(Cc2cccc(Cl)c2)C1=O)c1ccccn1 (configuration not stated) | -1 | 0 | -1 | 5 | -1 | . | .
COc1ccccc1CNC(=O)C[C@H]1CC[C@H]2[C@@H](COc3ccc(NC(=O)Nc4ccccc4)cc3C(=O)N2C)O1 | 6 | 8 | 0 | 2 | -1 | . | .
CCOC(=O)C1CCN(C(=O)c2cc(C)n(C(C)(C)C)n2)CC1 | -3 | 11* | 7 | 0 | 7 | -2 | 0
CC(C)CC(N)c1csc(NC(=O)NCCc2ccccc2)n1 (configuration not stated) | 0 | 6 | 4 | 0 | -1 | . | .
CCC(=O)c1ccc(OCC(=O)NCCC2=CCCCC2)c(OC)c1 | -7 | 0 | -1 | 0 | 4 | . | .
COc1ccc(-c2nnc(SCC(=O)Nc3ccccc3)n2C)cc1 | 2 | 13* | 1 | 0 | 1 | -7 | -3
COc1cc(/C=N/NC(=O)C(Cc2c[nH]c3ccccc23)NC(=O)OCC(C)C)cc([N+](=O)[O-])c1O (configuration not stated) | 6 | 8 | 1 | -6 | 1 | . | .
COC1OC2COC(c3ccccc3)OC2C(NC(C)=O)C1OC(C)=O (configuration not stated) | 14* | 10* | 2 | -8 | 1 | 1 | 4
CCN(CCNCC(O)COc1ccccc1C(C)C)c1cccc(C)c1 (configuration not stated) | -1 | 17* | 3 | 9 | 1 | 1 | 2
COc1ccc(/C=N/Nc2ccc(C(F)(F)F)cc2[N+](=O)[O-])cc1O | 7 | 11* | 5 | 3 | 6 | 3 | 3
C/C(C=NNC(=O)CSc1nc2ccccc2n1Cc1ccccc1Cl)=C\c1ccccc1 | 0 | 3 | 6 | -9 | 1 | . | .
Oc1ccc(C[C@H]2CN([C@@H](Cc3cccc(O)c3)CN3CCC[C@@H]3CN3C(=S)NC[C@@H]3Cc3ccccc3)C(=S)N2CC2CCCCC2)cc1 | 4 | 10* | 0 | -3 | -3 | 7 | 5
CC(=O)Nc1ccc(S(=O)(=O)NCc2cn3c(C)csc3n2)cc1 | 1 | 0 | 2 | 5 | 1 | . | .
COCCNC(=S)N1C[C@H]2CON(C)[C@H]2C[C@H]1c1ccccc1Br | 6 | 9.7* | 3 | -4 | 5 | -2 | 1
O=C(c1cc2cc([N+](=O)[O-])ccc2oc1=O)N1CCOCC1 | 4 | -1 | 0 | 0 | 3 | . | .
O=C(CCCC1=NS(=O)(=O)c2ccccc2N1)N1CCN(c2ccccc2Cl)CC1 | 2 | 1 | 0 | -1 | -1 | . | .
